Test results as given in PubChem BioAssay (NCATS).
A number with no mark means an inactive call. Records with an inconclusive call do not appear. A call without a number means that no potency is given here. Active and inactive are the calls of the source. Calls come from the whole dose curve; as a rule, active = well fitted curve in the direction sought with a large enough effect; inconclusive = small, poorly fitted or top-dose-only effect, or another doubt; inactive = no such curve, though single readings can be large; an effect the other way counts as inactive or inconclusive.

Legend:
[1] = Cellular Toxicity (caspase-3) Jurkat (AID 655);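 note: cells exposed to compound for 16 h at 37 °C before reading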
Outline: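 qHTS in human Jurkat T-cell leukemia line: 16 hr compound treatment at 37 °C, caspase-3/7 activity measured by Caspase-Glo luminescence. AC50 derived from Hill equation.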

[2] = Cellular Toxicity (caspase-3) HUV-EC-C (AID 656)
Outline: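 Concentration-dependent caspase 3/7 induction was assessed in HUV-EC-C cells exposed for 16 hours. Data scaled between DMSO and tamoxifen (100 uM) controls.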

[3] = Cellular Toxicity (caspase-3) SHSY5Y (AID 657)
Outline: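 Readout: caspase-cleaved peptide-aminoluciferin substrate driving luciferase light in SH-SY5Y neuroblastoma cells after 16 h treatment. Response normalized to DMSO and 10 uM staurosporine controls.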

[4] = Cellular Toxicity (caspase-3) BJ (AID 658); details: Potency: caspase-3 activation
Outline: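 BJ human foreskin fibroblasts, 1000 cells/well, treated 16 hours at 37 °C in complete medium; caspase 3/7 activity by Caspase-Glo luminescence after 1 hr at room temperature. Normalized to DMSO and 10 uM staurosporine; AC50 from Hill fits.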

[5] = Cellular Toxicity (caspase-3) MRC-5 (AID 659)
Outline: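 MRC-5 human normal lung fibroblasts, 1500 cells/well, treated 16 h at 37 °C in complete medium. Caspase 3/7 measured by Caspase-Glo luminescence after 1 h at room temperature. Normalized to DMSO and 10 uM staurosporine; AC50 from Hill fit.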

[6] = Cellular Toxicity (caspase-3) Mesangial (AID 660);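 note: combined caspase 3 and 7 activity read by Caspase-Glo luminescence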
Outline: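 Concentration-response qHTS: compound-induced rise in caspase 3/7 luminescence in human mesangial cells after 16 h, normalized to DMSO and 100 uM tamoxifen controls.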

[7] = Cellular Toxicity (caspase-3) SK-N-SH (AID 661); details: SK-N-SH caspase-3 activation, qHTS; caspase-3 activation: at 91.7 µM (top of the series), DMSO as zero, staurosporine as full
Outline: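 Caspase 3/7 activation is measured as a luminescence increase from aminoluciferin released by substrate cleavage in SK-N-SH cells after 16 hr compound treatment; values are AC50 from concentration-response curves.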

[8] = Cellular Toxicity (caspase-3) H-4-II-E (AID 663);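 note: cells exposed to compound for 16 hr before readout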
Outline: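 Rat hepatoma H-4-II-E cells (1500/well) plated 5 hr, then exposed to compound titrations for 16 hr at 37 °C. Caspase-Glo 3/7 luminescence read after 20 min at RT; data normalized to DMSO and 100 uM tamoxifen, AC50 from Hill fits.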

[9] = Cellular Toxicity (caspase-3) Hek293 (AID 664); details: HEK293 caspase-3 activation, DMSO = 0%, 100 µM tamoxifen = 100%; at 92.2 µM (top of the series);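 note: cells exposed to compound for 16 h at 37 °C before readout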
Outline: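 Activation of caspase-3/7 is measured as increased luminescence from cleaved peptide-aminoluciferin substrate in HEK293 cells treated 16 hours at 37 °C. AC50 values come from Hill-equation fits of concentration-response data.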

[10] = Cellular Toxicity (caspase-3) N2a (AID 665);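 note: compound exposure lasted 16 h at 37 °C before readout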
Outline: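 Plated mouse neuroblastoma N2a cells received titrated compounds for 16 h in complete medium. Caspase activity was then detected with a peptide-aminoluciferin luminescent reagent.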

[11] = Cellular Toxicity (caspase-3) NIH 3T3 (AID 666);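 note: caspase signal read after 16 h compound exposure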
Outline: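 Concentration-response qHTS in NIH 3T3 mouse fibroblasts scores caspase-3/7 activation as rising luminescence after 16 hr compound exposure. Signals are scaled between DMSO-only and 100 uM tamoxifen.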

[12] = target: Cytochrome P450 3A4 (Homo sapiens) (UniProt P08684); experiment: qHTS Assay for Inhibitors and Substrates of Cytochrome P450 3A4 (AID 884); note: nearly all actives have a fitted effect of over 50% in size; note: potency is the fitted concentration of half-maximal effect
Cytochrome P450 3A4 (Homo sapiens), sequence (P08684 whole entry, looked up): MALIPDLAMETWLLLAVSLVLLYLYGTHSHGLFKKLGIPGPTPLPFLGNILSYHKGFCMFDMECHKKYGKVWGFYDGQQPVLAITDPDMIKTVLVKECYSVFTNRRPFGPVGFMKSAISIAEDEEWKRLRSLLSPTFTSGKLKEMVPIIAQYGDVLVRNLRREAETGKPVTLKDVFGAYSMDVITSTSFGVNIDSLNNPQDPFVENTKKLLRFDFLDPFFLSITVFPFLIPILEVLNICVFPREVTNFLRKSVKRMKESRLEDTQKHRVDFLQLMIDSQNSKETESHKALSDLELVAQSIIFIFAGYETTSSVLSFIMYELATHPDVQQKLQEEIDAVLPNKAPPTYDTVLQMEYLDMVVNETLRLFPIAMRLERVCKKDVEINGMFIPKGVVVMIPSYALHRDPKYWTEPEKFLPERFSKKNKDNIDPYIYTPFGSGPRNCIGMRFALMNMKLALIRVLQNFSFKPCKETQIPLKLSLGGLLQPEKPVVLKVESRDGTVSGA
Outline: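 20 nM human CYP3A4 with 25 uM Luciferin-PPXE (at KM) in 200 mM KPO4, preincubated 10 min with compound; NADPH regeneration started a 60 min RT reaction. Luciferin detected by luminescence, normalized to 57 uM ketoconazole as full inhibition.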

[13] = Cell Viability - LYMP2-001 (AID 921);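 note: cells exposed to compound for 24 h at 37 °C; nearly all actives have a fitted effect of over 70% in size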
Outline: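 A lymphoblastoid cell line of human origin was treated with library compounds across a concentration series for 24 hours, and viable cell number was estimated from ATP-driven luciferase light output. Hill modeling gave AC50.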

[14] = target: Cytochrome P450 3A4 (Homo sapiens) (UniProt P08684); experiment: qHTS Assay for Activators of Cytochrome P450 3A4 (AID 885); note: nearly all actives have a fitted effect of over 65% in size
Outline: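 20nM CYP3A4 + 25uM Luciferin-PPXE (=KM), 200mM KPO4; cpd 10 min RT; NADPH regen, 60 min RT; stop w/ detection buffer, 20 min; luminescence. Normalized to 57 uM ketoconazole.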

| SMILES | Potency [1] | outcome [2] | Potency [3] | Potency [4] | outcome [5] | outcome [6] | Potency [7] | outcome [8] | caspase-3 activation [9] [%] | outcome [10] | outcome [11] | Potency [12] | Potency [13] | Potency [14] |
| --- | --- | --- | --- | --- | --- | --- | --- | --- | --- | --- | --- | --- | --- | --- |
| CC1=CC(=O)NS(=O)(=O)O1 | inactive | inactive | inactive | inactive | inactive | inactive | inactive | inactive | -2.78 | inactive | inactive | inactive | inactive | – |
| Cc1ncc[nH]1 | inactive | inactive | inactive | inactive | inactive | inactive | inactive | inactive | -0.913 | inactive | inactive | inactive | inactive | – |
| O=P(O)(O)O | inactive | inactive | inactive | inactive | inactive | inactive | inactive | inactive | -0.448 | inactive | inactive | inactive | inactive | – |
| CC/C=C\C/C=C\C/C=C\CCCCCCCC(=O)O | inactive | inactive | inactive | inactive | inactive | inactive | inactive | inactive | 0.606 | inactive | inactive | 15.8 µM (active) | – | inactive |
